# PubChem BioAssay AID652115 (Broad Institute, 2013)
# Values joined by “and” are separate entries in the source; they are usually repeats but may differ in a detail not shown here. Equal values may be shown once. The campaign covered roughly 330,000 compounds. About 3,800 (1.2%) were called active. This is one part of a sample in which actives are shown more often than they occur. Cut-off read from the data, not from the text of the source: active = inhibition above about 15%; inconclusive = no clear call, values can overlap the other calls; inactive = below that.
# Molecular target: NAD-dependent protein deacylase sirtuin-5, mitochondrial (Homo sapiens) (UniProt Q9NXA8)
# Assay: SIRT5 desuccinylase inhibitors, primary screen, biochemical, fluorescence imaging, single point, set 5 (AID 652115)
# Settings: Purified SirT5, succinyl-peptide AMC, trypsin-coupled fluorescence; at 15 µM; active compounds read high
# Chain of NAD-dependent protein deacylase sirtuin-5, mitochondrial (Homo sapiens) (Q9NXA8 whole entry, looked up): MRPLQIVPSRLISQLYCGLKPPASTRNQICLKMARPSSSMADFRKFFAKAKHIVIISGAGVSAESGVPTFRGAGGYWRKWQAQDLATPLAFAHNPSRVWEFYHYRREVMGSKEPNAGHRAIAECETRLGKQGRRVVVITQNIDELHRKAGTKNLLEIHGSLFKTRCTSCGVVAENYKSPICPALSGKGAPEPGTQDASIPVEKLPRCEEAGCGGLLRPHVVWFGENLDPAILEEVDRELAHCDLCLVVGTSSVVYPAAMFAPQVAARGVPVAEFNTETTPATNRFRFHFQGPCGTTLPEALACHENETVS
row,SMILES,inhibition
1,CN(C)CCCCCN(C)Cc1cc2ccccc2o1,36.8% (active)
2,COc1ccc(NC(=O)N(C)C[C@H]2OCc3ccccc3-c3ccccc3C(=O)N([C@H](C)CO)C[C@@H]2C)cc1,1.71% (inactive)
3,CCCNC(=O)N1CC(=O)N2[C@H](CO)[C@@H](c3ccc(-c4ccc(F)cc4)cc3)[C@H]2C1,4.11% (inactive)
4,C[C@H]1CN([C@@H](C)CO)S(=O)(=O)c2ccc(C3=CCCC3)cc2O[C@H]1CN(C)C(=O)Nc1ccc2c(c1)OCO2,16.2% (active)
5,C[C@H](O)C#Cc1ccc2c(c1)O[C@@H](CN(C)C(=O)C1CCCCC1)[C@H](C)CN([C@@H](C)CO)S2(=O)=O,5.37% (inactive)
6,CO[C@@H]1CN(C)C(=O)c2ccc(NC(=O)Nc3cc(F)ccc3F)cc2OC[C@@H](C)N(C)C[C@@H]1C,4.44% (inactive)
7,CNC(=O)C[C@@H]1CC[C@H]2[C@H](COc3ccc(NC(=O)c4cccc(OC)c4)cc3C(=O)N2C)O1,2.09% (inactive)
8,COc1cc(OC)c(S(=O)(=O)Nc2ccccc2C(=O)O)cc1S(=O)(=O)Nc1ccccc1C(=O)O,0.719% (inactive)
9,O=C(Nc1ccc(F)cc1)N[C@H]1CC[C@H](CCn2cc(-c3ccc(F)cc3)nn2)O[C@@H]1CO,3.97% (inactive)
10,C[C@H]1CN([C@@H](C)CO)C(=O)c2cc(NC(=O)Nc3ccc4c(c3)OCO4)ccc2O[C@@H]1CN(C)CC1CCCCC1,6.87% (inactive)
11,Cc1ccc(S(=O)(=O)N(C)C[C@H]2OCCCC[C@@H](C)Oc3ccc(NS(C)(=O)=O)cc3C(=O)N([C@H](C)CO)C[C@@H]2C)cc1,-1.35% (inactive)
12,Cc1occc1C(=O)NNC(=S)NCC(C)C,19.4% (active)
13,C/C=C/c1ccc2c(c1)O[C@H](CN(C)Cc1cccc(F)c1)[C@H](C)CN([C@H](C)CO)S2(=O)=O,18% (active)
14,C[C@@H]1CN([C@@H](C)CO)C(=O)c2cccc(NC(=O)CCCCCC(=O)Nc3ccccc3N)c2O[C@H]1CN(C)C(=O)Nc1ccccc1,-0.269% (inactive)
15,C[C@@H]1CN([C@H](C)CO)C(=O)c2cc(NC(=O)C3CC3)ccc2O[C@@H]1CN(C)C,-4.11% (inactive)
16,CN(c1ccccc1)S(=O)(=O)c1ccc(C(=O)NCCc2ccccc2)cc1,-1.73% (inactive)
17,Cc1c(C(=O)NCC2CCCO2)sc2nc(-c3ccccc3)cn12 (centres undefined),-9.93% (inactive)
18,Cc1ccc(NC(=O)Cc2nnc(SCC(=O)Nc3nncs3)n2C)cc1,17.8% (active)
19,Oc1c(Cl)cc(Cl)c(Cl)c1Cc1c(O)c(Cl)cc(Cl)c1Cl,16% (active)
20,C[C@H]1CN([C@@H](C)CO)C(=O)c2cc(C#CC3CCCCC3)cnc2O[C@H]1CN(C)S(=O)(=O)c1ccccc1,13.2% (inactive)
21,COc1ccc(S(=O)(=O)Nc2ccc3c(c2)C(=O)N([C@@H](C)CO)C[C@H](C)[C@@H](CN(C)S(=O)(=O)c2ccc(F)cc2)OCCCC[C@H](C)O3)cc1,3.5% (inactive)
22,C[C@@H]1CN([C@H](C)CO)S(=O)(=O)c2ccc(C#CCC3CCCC3)cc2O[C@H]1CN(C)Cc1ccc(C(=O)O)cc1,15.8% (active)

row,SMILES,inhibition
1,Cc1noc(C)c1NC(=O)N(C)C[C@@H]1Oc2cc(C#CCC(C)C)ccc2S(=O)(=O)N([C@H](C)CO)C[C@@H]1C,10.8% (inactive)
2,CN(C)c1ccc2c(c1)[C@H]1C[C@H](CC(=O)NCc3ccc(Cl)cc3)O[C@H](CO)[C@H]1O2,15.9% (active)
3,Cc1ccc(S(=O)(=O)N[C@@H]2CC[C@H](CCn3cc(-c4cccc(F)c4)nn3)O[C@@H]2CO)cc1,-2.4% (inactive)
4,C[C@H](CO)N1C[C@H](C)[C@@H](CN(C)S(=O)(=O)c2ccccc2F)Oc2ncc(C#Cc3ccccc3F)cc2C1=O,2.94% (inactive)
5,CC(C)NC(=O)N1CC(=O)N2[C@@H](CO)[C@H](c3ccc(C#CCN(C)C)cc3)[C@@H]2C1,-1.28% (inactive)
6,CCC(=O)Nc1ccc2c(c1)C(=O)N(C)C[C@@H](OC)[C@H](C)CN(Cc1ccccc1C(=O)O)[C@@H](C)CO2,2.25% (inactive)
7,COc1ccc(S(=O)(=O)N(C)C[C@H]2OCCCC[C@@H](C)Oc3ccc(NS(=O)(=O)c4ccc(C)cc4)cc3C(=O)N([C@@H](C)CO)C[C@@H]2C)cc1,21.4% (active)
8,CN1C(=O)c2cc(NC(=O)C3CCOCC3)ccc2OC[C@@H]2O[C@H](CC(=O)NCc3ccccc3F)CC[C@H]21,-13.7% (inactive)
9,C[C@H](CO)N1C[C@H](C)[C@H](CN(C)S(=O)(=O)c2ccc(F)cc2)OCCCC[C@H](C)Oc2ccc(NS(=O)(=O)c3ccc(Cl)cc3)cc2C1=O,17.6% (active)
10,CO[C@@H]1CC[C@@H]2CCOc3c(C#N)cccc3C(=O)N(C)C[C@@H](C)C(=O)N(C)C[C@@H]1O2,0.964% (inactive)
11,COc1ccc(S(=O)(=O)Nc2ccc3c(c2)C(=O)N([C@@H](C)CO)C[C@H](C)[C@H](CN(C)Cc2ccc(C(F)(F)F)cc2)OCCCC[C@@H](C)O3)cc1,9.2% (inactive)
12,O=C(COC(=O)c1ccc(O)cc1O)NC(=O)c1ccccc1,0.616% (inactive)
13,CCCNC(=O)Nc1ccc2c(c1)C(=O)N(C)[C@H]1CC[C@H](CC(=O)NCC3CCCCC3)O[C@@H]1CO2,31.7% (active)
14,C[C@H](CO)N1C[C@H](C)[C@@H](CN(C)Cc2ccc(-c3ccccc3)cc2)Oc2ccc(NC(=O)CCC(F)(F)F)cc2CC1=O,16.8% (active)
15,CN1[C@@H]2c3ccc(-c4cccc(F)c4)c(=O)n3C[C@@H]2[C@@H](CO)[C@@H]1C(=O)NC1CCC1,1.95% (inactive)
16,O=C(C[C@@H]1C[C@@H]2c3cc(NC(=O)C4CCC4)ccc3O[C@@H]2[C@@H](CO)O1)NCc1ccccc1,5.94% (inactive)
17,C[C@@H]1CN([C@@H](C)CO)S(=O)(=O)c2ccc(C#CCC3CCCC3)cc2O[C@H]1CN(C)Cc1ccc(C(=O)O)cc1,17.1% (active)
18,O=C(Nc1ccncc1)c1ccc([N+](=O)[O-])cc1Cl,-1.67% (inactive)
19,Nc1nnc(SCC(=O)NCC(=O)Nc2ccc(F)c(F)c2F)s1,0.518% (inactive)
20,CCCCNC(=O)C[C@@H]1C[C@@]2(C(=O)OCC)CCC=C2N(Cc2ccco2)C1=O,4.42% (inactive)
21,C#CCOc1ccc(/C=C2/C(=O)ON=C2C)cc1OCC,-2.23% (inactive)
22,CCCC#Cc1ccc([C@H]2[C@@H](CO)N3CCCCN(S(=O)(=O)Cc4ccccc4)C[C@H]23)cc1,37.3% (active)

row,SMILES,inhibition
1,Cc1cc(C)c2[nH]c(=O)c(CN(Cc3ccccc3)C(=S)NCCCN(C)C)cc2c1,-6.33% (inactive)
2,CCCNC(=O)N(C)C[C@H]1Oc2ncc(-c3cccc(C#N)c3)cc2C(=O)N([C@@H](C)CO)C[C@H]1C,0.845% (inactive)
3,Cc1cccc(OCCC(=O)Nc2ccccc2C(N)=O)c1,-1.74% (inactive)
4,Cn1cnc(CCNC(=O)C[C@@H]2CC[C@H]3[C@@H](COC[C@@H](O)CN3C(=O)Nc3ccc(Cl)cc3)O2)c1,-1.27% (inactive)
5,O=C(C1CCC1)N1CC(=O)N2[C@H](C1)[C@@H](c1ccc(-c3ccccc3F)cc1)[C@@H]2CO,3.28% (inactive)
6,COc1ccc(NC(=O)N(C)C[C@@H]2OCCCC[C@H](C)Oc3ccc(NS(=O)(=O)c4cccs4)cc3C(=O)N([C@@H](C)CO)C[C@@H]2C)cc1,-0.093% (inactive)
7,Cc1cccc(-n2c(C)cc(/C=N\NC(=O)c3cccs3)c2C)c1,-1.07% (inactive)
8,Cc1ccc(S(=O)(=O)Nc2ccc3c(c2)CC(=O)N([C@@H](C)CO)C[C@H](C)[C@H](CN(C)Cc2ccc(C(=O)Nc4ccccc4N)cc2)O3)cc1,3.56% (inactive)
9,CC(C)NC(=O)Nc1ccc2c(c1)C(=O)N([C@H](C)CO)C[C@H](C)[C@@H](CN(C)Cc1ccc(C(F)(F)F)cc1)OCCCC[C@@H](C)O2,0.221% (inactive) and 2.28% (inactive)
10,COc1cccc(S(=O)(=O)N[C@H]2CC[C@@H](CCN)O[C@H]2CO)c1,0.762% (inactive)
11,Cc1noc(C)c1S(=O)(=O)N(C)C[C@@H]1Oc2ccc(NC(=O)C3CC3)cc2CC(=O)N([C@@H](C)CO)C[C@@H]1C,1.59% (inactive)
12,COc1ccc(S(=O)(=O)Nc2ccc3c(c2)C(=O)N([C@H](C)CO)C[C@@H](C)[C@H](CN(C)S(=O)(=O)c2ccc(Cl)cc2)OCCCC[C@@H](C)O3)cc1,13.8% (inactive)
13,CCCN1C[C@@H](C)[C@@H](OC)CN(C)C(=O)c2cc(NC(=O)NC3CCCCC3)ccc2OC[C@H]1C,0.947% (inactive)
14,O=C(C[C@@H]1CC[C@H]2[C@@H](COC[C@@H](O)CN2C(=O)Nc2ccc(F)cc2)O1)NCC1CC1,2.85% (inactive)
15,C[C@@H](O)C#Cc1cnc2c(c1)C(=O)N([C@@H](C)CO)C[C@H](C)[C@H](CN(C)C(=O)c1ccccc1F)O2,2.03% (inactive)
16,COc1ccc(CN(C)C[C@H]2OCCCC[C@@H](C)Oc3ccc(NS(=O)(=O)c4ccccc4)cc3C(=O)N([C@@H](C)CO)C[C@@H]2C)cc1,-2.94% (inactive)
17,CCCNC(=O)N1[C@@H]2c3ccc(-c4ccccc4OC)c(=O)n3C[C@H]1[C@H](CO)[C@H]2C(=O)N(C)C,-22.3% (inactive)
18,COc1cccc(-c2ccc3n(c2=O)C[C@@H]2[C@@H](CO)[C@H](C(=O)N4CCCCC4)N[C@H]32)c1,-26.1% (inactive)
19,Cc1noc(C)c1NC(=O)N[C@@H]1CC[C@H](CC(=O)Nc2ccccc2)O[C@H]1CO,5.15% (inactive)
20,C[C@@H]1CN([C@H](C)CO)C(=O)Cc2cc(NC(=O)Cc3ccccc3)ccc2O[C@H]1CN(C)Cc1ccc(Oc2ccccc2)cc1,11.3% (inactive)
